Screens as filed in PubChem BioAssay.
These entries were drawn from the full list.
aSyn 5UTR act: Activators via SNCA 5'UTR binding, MLPCN; AID 1814; activity score, % (tested at 7.5 µM), hits read low; alpha-synuclein 5'UTR reporter, activators screen; actives 7.1% (n = 300,000); in the data active = activity score below about -60%
Active calls of the source: *.

SMILES | aSyn 5UTR act
Cc1occc1C(=O)N/N=C/c1ccc(OCc2ccccc2)cc1 | -138*
CSc1ccc(/C=C/c2cc(=O)c3ccccc3[nH]2)cc1 | -69*
CCCCOc1ccc(NC(=O)C(=O)NCCCn2ccnc2)cc1 | 66
O=C(Nc1cccc(Cl)c1)Nc1cccc(Cl)c1 | -137*
O=c1c2ccccc2c(C=Nc2cccc(O)c2)c(O)n1-c1ccc2c(c1)OCO2 | -151*
COc1ccc2cc1Oc1ccc(cc1)C[C@H]1c3c(cc4c(c3Oc3cc5c(cc3OC)CCN(C)[C@@H]5C2)OCO4)CCN1C | 109
Nc1nnc(/C=C/c2cccc([N+](=O)[O-])c2)s1 | -64*
Cc1cc(C)cc(C(=O)Nc2ccc(N3CCCC3)cc2)c1 | -120*
Cn1cnnc1SCC(=O)c1c[nH]c2ccccc12 | -92*
O=C(Cc1cccs1)NCc1ccc(Cl)cc1Cl | -155*
Cc1ccc(CNc2ccc(Cl)cc2[N+](=O)[O-])cc1 | -76*
Cc1cc(C(=O)Nc2cccc(-c3ccc(N4CCOCC4)nn3)c2)ccc1[N+](=O)[O-] | -110*
COc1cccc(/C=N/NC(=O)c2c(-c3ccccc3)noc2C)c1O | 58
CCOc1c2ccc(C(=O)NCCc3cccs3)cc2nn1CC | -130*
Brc1ccc(-c2csc(-c3c[nH]c4ccccc34)n2)cc1 | -183*
CC(C)Sc1nnc(-c2c[nH]c3ccccc23)n1C | -111*
O=C(Cn1c(=O)sc2ccccc21)NCc1ccccn1 | -68*
O=C(/C=C/c1ccc(O)cc1)c1ccc(O)cc1O | -244*
Cc1cccc(-n2nnc(C(=O)Nc3ccc(F)cc3)c2N)c1 | -196*
COc1ccc(-c2cc(C(=O)N3CCN(c4ccccc4)CC3)no2)cc1 | -156*
COc1ccc2nc(Nc3ccccc3OC)sc2c1 | -154*
CC(C)(C)c1ccc(C(=O)CS(=O)(=O)c2ccccc2)cc1 | -133*
O=C(c1ccco1)N1CCN(Cc2ccccc2Br)CC1 | -78*
CCCn1nnc(NC(=O)c2ccc(-c3cccc(Cl)c3)o2)n1 | -80*
Cc1ccc(/C=N/Nc2ccc(Cl)nn2)cc1 | -151*
SMILES | aSyn 5UTR act
COc1ccc(NC2CC(=O)N(C(C)C)C2=O)cc1 (stereo unspecified) | -150*
CCCc1cc(C(=O)Nc2ccc(C)cc2)no1 | -104*
O=C(Nc1ccc2c(c1)CCC2)c1cnccn1 | -175*
COc1ccc(C(=O)Nc2ccc3c(c2)OCCO3)cc1Br | -255*
Cn1nnnc1SCC(=O)c1ccc2c(c1)OCCO2 | -67*
CSC1=NC2(CCCCC2)CC12C=CC(=O)C=C2 | -63*
N#Cc1cn(-c2ccccc2)nc1-c1ccco1 | -147*
Cc1ccc(OCc2cc(C(=O)N(C)CC3CCOCC3)no2)cc1C | -104*
Cc1ccc(C(=O)Nc2nc(-c3cccnc3)cs2)o1 | -101*
Cc1ccc(-c2csc(N=C(N)N)n2)c(C)c1 | -94*
CCNC(=S)Nc1cc(-c2ccc(Cl)cc2)[nH]n1 | -87*
O=C(Nc1nc(-c2cccs2)cs1)c1ccco1 | -85*
CCCc1nc2c(sc3nc4c(cc32)COC(C)(C)C4)c(=O)n1Cc1ccco1 | -65*
C/C(=N\NC(=O)c1ccc(Cl)c(Cl)c1)c1ccc(Br)s1 | 91
CCCc1cc(=O)n2[nH]c(-c3ccc(Cl)cc3)cc2n1 | -141*
Cc1ccc2nc(-c3ccc(S(=O)(=O)N4CCCCC4)cc3)cn2c1 | -81*
COCCNC(=O)c1sc2nc(-c3ccccc3)cn2c1C | -77*
N/C(=N\OC(=O)COc1ccccc1)c1cccnc1 | -113*
COC(=O)c1sccc1N/N=C/c1cccc(Oc2ccccc2)c1 | -64*
Oc1ccccc1C1NN=C(c2ccccc2)S1 (stereo unspecified) | -80*
COCCNC(=O)c1nc2ccccc2s1 | -83*
Cn1c(-c2ccccc2)cnc1NCc1cc(Cl)ccc1O | -66*
COc1ccc(OCCSc2nnc3sc4ccccc4n23)cc1 | -131*
CCn1ncc(/C=C/C(=O)c2ccccc2)c1C | -70*
Cc1cccnc1NC(=O)COc1ccc2c(c1)CCC2 | -94*
SMILES | aSyn 5UTR act
Cc1ccccc1Nc1nc2ccccc2s1 | -220*
O=C(CCl)Nc1cccc(-c2cnc3ccccc3n2)c1 | -622*
Cc1ccc2nc(-c3ccc(NC(=O)CN4C(=O)c5ccccc5C4=O)cc3)sc2c1 | -200*
COc1ccc(C(NC(C)=O)c2ccc3cccnc3c2O)c(OC)c1 (stereo unspecified) | 83
C(=C\c1cccc2ccccc12)/c1nnc(-c2cccs2)o1 | -69*
c1ccc2sc(-c3ccncc3)nc2c1 | -111*
Cc1ccc(NC(=O)CN(C)C(=O)Cn2ncc(Cl)c(Cl)c2=O)cc1 | 82
O=C(Nc1nc(-c2ccccn2)cs1)C1CCCC1 | -97*
CC(=O)C(C)Oc1ccc2c3c(c(=O)oc2c1)CCCCC3 (stereo unspecified) | -109*
CC(=O)n1nc(-c2ccccc2)nc1NCc1ccc(N(C)C)cc1 | -131*
